Compound activity: PubChem BioAssay, National Center for Advancing Translational Sciences (NCATS)
Hits are enriched below; roughly 8% of the tested compounds scored in any of these assays.
HCV inh = inhibitors of hepatitis C virus infection; Huh7.5.1 HCVcc-Cre infection, luciferase reporter, 44 h; Potency, µM (doses to about 41.8 µM), for inactives: top-dose activity change, negative = inhibition, actives largely listed as inhibitors; 340,000 tested, 3.4% active; AID 651820; active means well fitted inhibition curve with a large enough effect; inconclusive means small, poorly fitted or top-dose-only effect, or another doubt; inactive means no such curve, though single readings can be large or run the other way; further: potency means the concentration at half of the fitted maximal effect; on the % scale 0 is the no-effect control and ±100 the full control effect
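Infectious HCV cell culture screen: compound-treated cells (1,000/well, pre-plated 4 h) are infected with HCVcc-Cre at roughly 0.5 moi and grown 44 h. Infection is quantified by luciferase signal after 15 min substrate incubation at room temperature.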
Marburg entry inh = blocks Marburg virus binding to or entry into cells | Potency, µM (top dose mostly 37.8 µM), for inactives: at the highest dose activity change, negative = inhibition, most hits filed as inhibitors | 300,000 tested, 1.8% active | Marburg virus pseudotyped entry inhibition, cell reporter | AID 540276; calls by dose curve; tested in HEK293 cells; further: potency means the concentration at half of the fitted maximal effect; on the % scale 0 is the no-effect control and ±100 the full control effect
Lassa entry inh = inhibitors of Lassa virus binding or cell entry; Potency, µM (highest dose often 37.9 µM), without a hit: at the highest dose activity change, negative = inhibition, usual class: inhibitors; Lassa virus pseudotype entry inhibition, cell reporter; 300,000 tested, 1.2% active; AID 540256; calls by dose curve; tested in HEK293 cells; further: potency means the concentration at half of the fitted maximal effect; on the % scale 0 is the no-effect control and ±100 the full control effect; nearly all actives have a fitted effect of over 50% in size
HCMV antiviral = human cytomegalovirus inhibition. HFF cells, HCMV-luciferase reporter, 72 h; active compounds read low. AID 1259415. 410,000 tested, 4.5% active. activity change, negative = inhibition, % at 57.5 µM; in the data active means activity change below about -60%; inconclusive means no clear call, values can overlap the other calls; inactive means above about -39%; further: on the % scale 0 is the no-effect control and ±100 the full control effect
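Cell-based, HFFs, 1000 cells/well, 16 h 37C; cpds in DMSO + HCMV-luc, MOI 1 PFU/cell; 72 h 37C; OneGlo luminescence after 5 min RT; norm. to buffer vs Salinomycin 10uM.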
FMDV antiviral = blocks foot and mouth disease virus; Potency, µM (doses to about 57.9 µM), without a hit: at the top dose activity change, negative = inhibition, most hits filed as inhibitors; 410,000 tested, 1.2% active; FMDV antiviral cell-based qHTS; calls by dose curve; tested in HEK293T cells; further: read-out not given here; potency means the concentration at half of the fitted maximal effect; on the % scale 0 is the no-effect control and ±100 the full control effect; nearly all actives have a fitted effect of over 45% in size
SARS PLpro yeast = inhibitors of SARS-CoV papain-like protease in yeast. S. cerevisiae expressing SARS-CoV PLpro, growth rescue. Potency, µM (titrated, usually from 32.9 µM), without a hit: top-dose activity, positive = growth rescue, actives largely listed as activators. 330,000 tested, 0.19% active. AID 485353; calls by dose curve; further: potency means the concentration at half of the fitted maximal effect; 0% is about no effect; nearly all actives have a fitted effect of over 55% in size
Numbers without * were called inactive; u = inconclusive; x = no result given; ! = not active in a repeat; [ ] = another dose, or the depositor's remark.

SMILES | HCV inh | Marburg entry inh | Lassa entry inh | HCMV antiviral | FMDV antiviral | SARS PLpro yeast
CC(C)(C)c1ccc(-n2ncc3c2CCCC3NC(=O)CN2CCCC2=O)cc1 (stereo not drawn) | 10µM* | 3.8% | u | -66.9* | u | -0.1%
CCC(=O)Nc1ccc(Cl)c(NC(=O)c2cccc(OC)c2)c1 | u | -11.3%[46.1 µM] | -6.4%[46.1 µM] | -87.6* | 6.4% | 0.2%
CCc1ccc(S(=O)(=O)Nc2c(C)nn(C)c2C)cc1 | 12.6µM* | -4.1% | 0.3% | -69.1* | u | -9.2%
CCc1cccc(C)c1NC(=O)c1nc2ccccc2nc1N1CCCCC1 | x | x | -22.8%[46.1 µM] | -12.9 | -28.3% | x
O=C(Nc1nnc(S(=O)(=O)N2CCCc3ccccc32)s1)c1ccccc1 | x | x | u | 2.4 | -0.4% | x
COCCn1ccc2c(OCC(=O)NCCc3ccccc3)cccc2c1=O | 10µM* | -18.0%[46.1 µM] | u | -3.6 | 31.6% | 0.0%
CN(C)Cc1nc2ccccc2c(=O)n1Cc1nc(-c2cccc([N+](=O)[O-])c2)cs1 | 11.2µM* | 9.7%[46.1 µM] | u | 44.0 | -24.9% | -2.7%
COc1ccc(-n2nc(C(=O)N3CCN(c4cccc(C)c4)C(C)C3)c3c4ccccc4n(C)c3c2=O)cc1Cl (stereo not drawn) | x | 2.6%[46.1 µM] | 23.8%[46.1 µM] | 12.7 | -5.7% | x
Cc1cccc(-n2cc(CN(C)Cc3nccn3C)c(-c3cccc(F)c3)n2)c1 | u | x | x | 6.4 | -18.3% | -0.2%
COc1cccc(C2=CC(c3cc(OC)ccc3OC)n3nnnc3N2)c1 (stereo not drawn) | u | u | u | -34.1 | -39.7% | -2.6%
CC(=O)OC1CCC2(C)C3CCC4(C)C(C(C)=O)CCC4C3CC3OC32C1 (stereo not drawn) | 6.7% | 4.4%[46.1 µM] | -1.1%[46.1 µM] | -61.1* | -16.7% | x
O=C(O)CSC1=c2ccccc2=NC1c1cccs1 (stereo not drawn) | x | 8.1% | x | x | x | x
CC(C)(C)c1nc(SCC(=O)NCc2ccco2)c2ccccc2n1 | u | -22.1% | -0.4% | -88.4* | -22.8% | -7.1%
Cc1ccc(C(OC(=O)c2ccco2)C(=O)NC2CCCCC2)cc1 (stereo not drawn) | 0.5% | -2.8% | 13.3% | -98.0* | 14.9% | -4.2%
O=C(C1CC1)N1CCN(c2ccnc3cc(Cl)ccc23)CC1 | 5.9% | 1.7% | 0.9% | u | -13.5% | 0.6%
CC(C)(CSc1ncccn1)NS(=O)(=O)c1ccccc1 | 19.6% | 15.3%[46.1 µM] | 12.6%[46.1 µM] | 5.8 | 11.6% | 0.4%
COc1ccc(N2CCN(C(c3cc4cc(C)ccc4[nH]c3=O)c3nnnn3Cc3ccccc3)CC2)cc1 (stereo not drawn) | -26.9% | u | u | 78.9 | -3.4% | 12.8%
COc1cc(C(=O)Nc2ccc3c(c2)Cc2ccccc2-3)cc(OC)c1OC | u | u | 0.3% | -25.1 | -9.5% | 8.4%
O=C(N/N=C/c1cnc(N2CCCCC2)s1)c1ccc(C(F)(F)F)cc1 | 11.2µM* | x | x | 14.2 | -29.6% | -1.3%
Cc1ccccc1OCC(O)COc1ccccc1C | -22.5% | 2.8%[46.1 µM] | u | -100.1* | 15.7% | x
COC(=O)c1ccc(NC(=S)N2CCN(Cc3ccc(Cl)cc3)CC2)cc1 | u | u | -1.1% | -21.3 | -26.5% | 2.9%
COc1ccccc1NC(=S)NCC1CCCCC1 | u | -19.9% | 2.5% | -66.3* | 57.3% | -39.0%
O=S(=O)(c1cc(O)ccc1O)c1cccc2c(S(=O)(=O)c3cc(O)ccc3O)cccc12 | 10µM* | x | x | -21.7 | 13.2% | -7.4%
O=C(OCC(F)(F)F)c1cccc(COc2ccc3ccccc3c2)c1 | -0.2% | 1.26µM* | u | 165.5 | u | 7.3%
COC(=O)c1cc(Br)c(=O)n(CCN2CCCCC2)c1 | -2.1% | 0.0% | -1.2% | 15.7 | 6.3% | 1.1%
SMILES | HCV inh | Marburg entry inh | Lassa entry inh | HCMV antiviral | FMDV antiviral | SARS PLpro yeast
CCC(=O)Nc1ccc(Cl)c(NC(=O)c2ccccc2OC)c1 | -6.8% | u | 4.7%[46.1 µM] | -61.7* | 2.5% | 0.0%
CC1(C)C[C@@H]2C[C@@](C)(CN2C(=O)c2cc(COc3cccc(C(F)(F)F)c3)on2)C1 | 10µM* | u | -30.0% | u | -13.4% | 10.2%
NC(=O)C(c1ccc(Cl)cc1)c1ccc(Sc2ccc(Cl)cc2)nn1 (stereo not drawn) | u | u | u | -89.1* | u | 5.0%
CC1(C)Cc2c(cnn2-c2ccc(F)cc2)C(NC(=O)C2=NNC(=O)CC2)C1 (stereo not drawn) | 2.9% | x | x | 0.0 | 6.0% | 0.3%
Cc1nn2c(NC(C)C)c3c(nc2c1-c1ccccc1)CCC3 | -28.2% | u | u | -24.2 | -24.4% | -0.6%
Cc1ccc(OCc2nnc(SCC(=O)c3cccc([N+](=O)[O-])c3)n2C)cc1 | 8.91µM* | -1.8% | 8.7% | -22.4 | 0.0% | 1.1%
CCCc1c(-c2cccc(Cl)c2)ncn1Cc1cccc(-c2ccccc2)c1 | x | x | x | -15.9 | -27.2% | x
CC(=O)c1ccc(N2CCN(CC(O)COC(c3ccccc3)c3ccccc3C)CC2)cc1 (stereo not drawn) | 11.2µM* | u | -0.1% | 30.5 | 1.9% | 0.3%
Cc1ccc(NC(=O)c2sc3nc(CCl)[nH]c(=O)c3c2C)c(C)c1 | 11.2µM* | -28.4%[46.1 µM] | 10.7% | 14.6 | u | -0.4%
CCc1nc2ccc(C(=O)NCCCN3CCCC3=O)cn2c1N(C=O)CC | x | x | x | 13.2 | 0.0% | x
COc1ccc(NS(=O)(=O)c2ccc(-c3coc(C)n3)cc2)cc1OC | u | x | x | -92.4* | -27.6% | 2.6%
N#Cc1c(NC2CCCCC2)nc(-c2ccco2)c2c1CCCC2 | -19.6% | 0.2%[46.1 µM] | -12.9% | x | 0.0% | 2.0%
N#CC1=C2SCC(O)(c3ccccc3)N2C(=O)CC1c1cccs1 (stereo not drawn) | u | 0.0326µM*! | u | -6.0 | u | 1.7%
Cc1ccc(S(=O)(=O)N(C)c2cc(S(=O)(=O)N3CCOCC3)c(C)cc2C)cc1 | -25.5% | 5.6%[46.1 µM] | x | -8.0 | -18.3% | 0.0%
N=c1n(CCN2CCCCC2)c2ccccc2n1CC(O)COc1ccccc1 (stereo not drawn) | 11.2µM* | u | u | 20.2 | 39.8µM*! | 10.4%
